The whole screen tested about 5,500 compounds, of which about 2,000 (36%) were called active. About 18% were inconclusive and are not listed. Rule as the data show it: active = normalized growth mostly below about 0.91 (no sharp cut-off); inconclusive = no clear call, values can overlap the other calls; inactive = mostly above about 0.92. This is one part of the list.
Test: chemical genetic growth profiling, strain panel (AID 1159580);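 also: tested at 20 µM; growth read once vehicle control cultures reached saturation at 30 °C; 1 = growth at the plate median or of vehicle wells; lower values mean less growth of the strain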
Details: S. cerevisiae deletion strains, growth OD
[1] = locus YAL013W, strain DEP1, stronger effect = lower value
[2] = locus YJR075W, strain HOC1, stronger effect = lower value
[3] = locus YMR263W, strain SAP30, stronger effect = lower value
[4] = locus YNL153C, strain GIM3, stronger effect = lower value
[5] = locus YNL322C, strain KRE1, stronger effect = lower value
[6] = locus YPL055C, strain LGE1, stronger effect = lower value

Measured: normalized growth

CCN1CCCC1CNC(=O)c1cc(S(N)(=O)=O)ccc1OC (stereo unspecified)
inactive: [1] 0.972 | locus YAL040C, strain CLN3, stronger effect = lower value 0.955 | locus YCL061C, strain MRC1 (second series), stronger effect = lower value 0.984 | locus YDR363W, strain ESC2, stronger effect = lower value 0.962 | locus YER002W, strain NOP16, stronger effect = lower value 0.969 | [2] 0.973 | [3] 0.98 | locus YMR307W, strain GAS1, stronger effect = lower value 1.02 | [4] 1.02 | locus YNL175C, strain NOP13, stronger effect = lower value 0.978 | locus YNL197C, strain WHI3, stronger effect = lower value 0.977 | locus YNL224C, strain SQS1, stronger effect = lower value 0.992 | [5] 0.974 | locus YOR083W, strain WHI5 (second series), stronger effect = lower value 0.963 | [6] 0.993

CC(=O)Nc1ccc(S(=O)(=O)Nc2c(C)n(C)n(-c3ccccc3)c2=O)cc1
inactive: [1] 0.999 | locus YBR229C, strain ROT2, stronger effect = lower value 0.947 | locus YCL061C, strain MRC1, stronger effect = lower value 1.02 | locus YDL101C, strain DUN1, stronger effect = lower value 1.04 | locus YDR150W, strain NUM1, stronger effect = lower value 1.04 | locus YEL061C, strain CIN8, stronger effect = lower value 0.995 | locus YGR078C, strain PAC10, stronger effect = lower value 1.02 | locus YHR030C, strain SLT2, stronger effect = lower value 1.11 | locus YHR087W, strain rtc3, stronger effect = lower value 0.974 | locus YJR043C, strain POL32, stronger effect = lower value 1.02 | [2] 0.996 | locus YKL190W, strain CNB1, stronger effect = lower value 1.01 | locus YLR039C, strain RIC1, stronger effect = lower value 1.02 | locus YLR058C, strain SHM2 (second series), stronger effect = lower value 0.995 | locus YLR085C, strain ARP6, stronger effect = lower value 0.999 | locus YLR262C, strain YPT6, stronger effect = lower value 1 | locus YML094W, strain GIM5, stronger effect = lower value 1.01 | locus YMR219W, strain ESC1, stronger effect = lower value 1.01 | [3] 1.01 | [4] 1.06 | locus YNL298W, strain CLA4 (second series), stronger effect = lower value 1 | [5] 1.01 | locus YNR030W, strain Alg12, stronger effect = lower value 1 | [6] 0.974 | locus YPL241C, strain CIN2, stronger effect = lower value 0.987 | locus YPR135W, strain CTF4, stronger effect = lower value 1.07

From PubChem BioAssay AID1159580 (chemical genetic matrix, 2015)
